Among the data in PubChem BioAssay (Tox21) are outcome, Potency and max activation values, retold here.

“And” between values parts separate entries of the source, which are not always exact repeats. Equal values may be shown once. Results filed as inconclusive are left out. The source made the active and inactive calls. Unless noted, calls come from the whole dose curve; as a rule, active = well fitted curve in the direction sought with a large enough effect in the repeat runs; inconclusive = weak or mixed curves; inactive = no such curve, though single readings can be large; an effect the other way counts as inactive or inconclusive.

The target of experiment [1] is Thyrotropin-releasing hormone receptor (Homo sapiens) (UniProt P34981). Put plainly: qHTS assay to identify small molecule agonists of the thyrotropin-releasing hormone receptor (TRHR) signaling pathway (AID 1346891; calls by dose curve;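 note: HEK293 cells expressing TRHR with calcium dye readout; series mostly up to about 58 µM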). An outline of the steps: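 HEK293/TRHR cells, 1500 per well, 18 h 37 °C; Ca dye 2 h 37 °C; pin-tool compound addition (agonist mode); kinetic fluorescence 3 min, 1 s reads; 15 concentrations, triplicate.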
Sequence of Thyrotropin-releasing hormone receptor (Homo sapiens) (P34981 whole entry, looked up): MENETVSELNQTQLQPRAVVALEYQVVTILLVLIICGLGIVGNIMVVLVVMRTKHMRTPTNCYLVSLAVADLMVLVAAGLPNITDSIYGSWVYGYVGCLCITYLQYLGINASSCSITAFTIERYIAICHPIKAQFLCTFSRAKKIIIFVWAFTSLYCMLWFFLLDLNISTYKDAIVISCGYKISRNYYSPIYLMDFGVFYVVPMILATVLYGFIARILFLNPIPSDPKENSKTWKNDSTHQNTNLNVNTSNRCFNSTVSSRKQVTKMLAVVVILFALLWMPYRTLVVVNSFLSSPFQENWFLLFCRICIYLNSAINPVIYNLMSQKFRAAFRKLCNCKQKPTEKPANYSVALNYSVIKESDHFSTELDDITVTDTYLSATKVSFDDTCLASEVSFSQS
In general terms: Quantitative high-throughput screening tests each substance at several concentrations.

A short description of experiment [2]: Human pregnane X receptor (PXR) small molecule agonists, qHTS cell viability counter screen (AID 1346977). Note: nearly all actives have a fitted effect of over 50% in size. An outline of the steps:
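Fluorescence read-out (CellTiter-Fluor) of viability in PXR-Luc HepG2 cells, multiplexed with the luciferase agonist read. Compounds in DMSO added after 5hr plating; 24hr total exposure at 37C, 5% CO2.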

The nature of experiment [3]: Caspase-3/7 induction in HepG2 cells by small molecules, qHTS assay (AID 1346978). Note: nearly all actives have a fitted effect of over 15% in size. An outline of the steps:
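Wild-type HepG2 cells, 2,000/well, settled 5 hr at 37 C and 5% CO2, then compound-treated for 17 hr; caspase-3/7 activity read by luminescent Caspase-Glo 3/7 after 30 min at room temperature.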

Experiment [4] can be described thus: Caspase-3/7 induction in CHO-K1 cells by small molecules, qHTS cell viability counter screen (AID 1346979). Note: nearly all actives have a fitted effect of over 35% in size. An outline of the steps: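 CHO-K1 wt, 1,500 cells/well; 5hr pre-incubation 37C/5% CO2; compound pin transfer (DMSO); 16hr exposure; CellTiter-Fluor added, 1hr, fluorescence read.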
The nature of experiment [5]: Caspase-3/7 induction in CHO-K1 cells by small molecules, qHTS assay (AID 1346980). Note: nearly all actives have a fitted effect of over 15% in size. An outline of the steps: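 Wild-type CHO-K1 cells exposed to compounds for 17hr at 37 C, 5% CO2. Caspase-3/7 activity then measured by Caspase-Glo 3/7 luminescence after 30min at room temperature.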
Experiment [6] can be described thus: Caspase-3/7 induction in HepG2 cells by small molecules, qHTS cell viability counter screen (AID 1346981). Note: series mostly up to about 92 µM; nearly all actives have a fitted effect of over 30% in size. An outline of the steps:
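HepG2, WT, 2,000 cells/well; 5 hr pre-incubation 37 C/5% CO2; compound pin-transferred from DMSO; 16 hr exposure; CellTiter-Fluor, 1 hr; fluorescence read.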

Experiment [7] concerns the target Acetylcholinesterase (Homo sapiens) (UniProt P22303). Put plainly: Acetylcholinesterase (AChE) small molecule antagonists: colormetric cell-based qHTS assay (AID 1347395; calls by dose curve; note: nearly all actives have a fitted effect of over 30% in size; note: potency is the fitted concentration of half-maximal effect). An outline of the steps:
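SH-SY5Y cells; cpd 30 min 37 C; + DTNB/acetylthiocholine, 90 min 37 C; colorimetric thiocholine read; qHTS.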

Experiment [8] shares this target. Put plainly: Acetylcholinesterase (AChE) small molecule antagonists: enzyme-based qHTS assay (AID 1347397; calls by dose curve; note: nearly all actives have a fitted effect of over 55% in size; note: potency is the fitted concentration of half-maximal effect). As to conditions: Potency: AChE enzyme activity inhibition; outcome: AChE enzyme activity inhibition. An outline of the steps:
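Recombinant human AChE (50 mU/mL) preincubated with compound 30 min at room temperature; acetylthiocholine plus DTNB then added, and thiocholine formation read colorimetrically after 10 min at room temperature. DMSO served as vehicle control.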

The target is the same in experiment [9]. The experiment can be described thus: Acetylcholinesterase (AChE) small molecule antagonists: fluorescence cell-based qHTS assay (AID 1347398; calls by dose curve; note: nearly all actives have a fitted effect of over 50% in size; note: potency is the fitted concentration of half-maximal effect). As to conditions: Potency: AChE activity; outcome: AChE activity. An outline of the steps: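 SH-SY5Y cells (2000/well), attached overnight, incubated with compound 30 min at 37 C. Acetylthiocholine plus Thiolite Green then added for 40 min at room temperature. Thiocholine fluorescence (Ex/Em 490/520 nm) reports cellular AChE activity.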

Experiment [10] shares this target. Put plainly: Acetylcholinesterase (AChE) small molecule antagonists: enzyme-based qHTS assay with human liver microsomes (AID 1347399; calls by dose curve; note: nearly all actives have a fitted effect of over 60% in size; note: potency is the fitted concentration of half-maximal effect). As to conditions: Potency: qHTS inhibition; outcome: qHTS inhibition. An outline of the steps: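 Recombinant human AChE (50 mU/mL in the enzyme mix) and human liver microsomes (0.25 mg/mL final) were preincubated with compound and NADPH (0.25 mg/mL final) for 30 min at 37 C. Acetylthiocholine/DTNB was then added; thiocholine was read colorimetrically after 10 min at room temperature.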

Experiment [11] deals with Cytochrome P450 2D6 (Homo sapiens) (UniProt P10635). Put plainly: Cytochrome P450 Family 2 Subfamily D Member 6 (CYP2D6) small molecule antagonists: luciferase reporter qHTS assay (AID 1671196). Note: series mostly up to about 120 µM; nearly all actives have a fitted effect of over 50% in size. An outline of the steps:
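Read-out is luminescence from luciferin formed by CYP2D6 turnover of a proluciferin substrate, recorded as relative luminescence units. Reactions ran 1 h at room temperature after NADPH regeneration solution was added.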
A general note: A reporter such as luciferase makes a cellular process visible.

In experiment [12] the target is Cytochrome P450 2C19 (Homo sapiens) (UniProt P33261). The experiment can be described thus: Cytochrome P450 Family 2 Subfamily C Member 19 (CYP2C19) small molecule antagonists: luciferase reporter qHTS assay (AID 1671197). Note: nearly all actives have a fitted effect of over 65% in size. Note: potency is the fitted concentration of half-maximal effect. An outline of the steps: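 Luminescent readout of CYP2C19 activity: luciferin product detected 20 min after adding detection reagent. Before that, compound and enzyme-substrate mix preincubated 10 min at room temperature; NADPH-regenerating system started a 1 h, 37C reaction. Ketoconazole as positive control.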
Sequence of Cytochrome P450 2C19 (Homo sapiens) (P33261 whole entry, looked up): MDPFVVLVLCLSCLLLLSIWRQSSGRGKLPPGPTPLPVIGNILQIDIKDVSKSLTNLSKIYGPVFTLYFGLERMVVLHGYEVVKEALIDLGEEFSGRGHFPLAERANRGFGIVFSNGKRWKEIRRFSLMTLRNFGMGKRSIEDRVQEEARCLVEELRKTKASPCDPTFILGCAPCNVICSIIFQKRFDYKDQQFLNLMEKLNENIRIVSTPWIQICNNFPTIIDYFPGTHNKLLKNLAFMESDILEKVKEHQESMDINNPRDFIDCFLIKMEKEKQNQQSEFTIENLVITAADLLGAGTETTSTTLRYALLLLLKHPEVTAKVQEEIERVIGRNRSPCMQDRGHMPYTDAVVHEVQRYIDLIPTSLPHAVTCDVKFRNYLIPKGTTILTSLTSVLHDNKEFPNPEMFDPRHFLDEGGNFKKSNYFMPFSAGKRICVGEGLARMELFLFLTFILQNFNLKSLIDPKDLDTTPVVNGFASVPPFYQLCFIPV

Experiment [13] concerns the target Cytochrome P450 2C9 (Homo sapiens) (UniProt P11712). Put plainly: Cytochrome P450 Family 2 Subfamily C Member 9 (CYP2C9) small molecule antagonists: luciferase reporter qHTS assay (AID 1671198). Note: nearly all actives have a fitted effect of over 50% in size. Note: potency is the fitted concentration of half-maximal effect. An outline of the steps:
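P450-Glo proluciferin substrate with CYP2C9 enzyme; 10 min RT preincubation, then NADPH regeneration 1 h at 37C; luciferin detection reagent 20 min RT, luminescence in relative luminescence units.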

For experiment [14], the target named is Voltage-gated inwardly rectifying potassium channel KCNH2 (Homo sapiens) (UniProt Q12809). Put plainly: Human Ether-a-go-go-Related Gene (hERG) channel small molecule antagonists: fluorescence cell-based qHTS assay (AID 1671200). An outline of the steps:
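Read-out: thallium influx as a surrogate for potassium, tracked as fluorescence (480 nm ex/540 nm em) every second for 2 min after Stimulus Buffer addition in dye-loaded hERG-U2OS cells.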
(hERG is a cardiac potassium channel; its block is linked to QT prolongation.)

The target of experiment [15] is Cytochrome P450 3A4 (Homo sapiens) (UniProt P08684). The experiment can be described thus: Cytochrome P450 Family 3 Subfamily A Member 4 (CYP3A4) small molecule antagonists: luciferase reporter qHTS assay (AID 1671201). An outline of the steps: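 Luminescent readout (RLU) proportional to CYP3A4 activity, from luciferin generated off a proluciferin substrate. Enzyme–substrate mix plus compound 10 min at room temp, NADPH regeneration 1 h, detection reagent 20 min.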

Experiment [16] concerns the target Cytochrome P450 1A2 (Homo sapiens) (UniProt P05177). Put plainly: Cytochrome P450 Family 1 Subfamily A Member 2 (CYP1A2) small molecule antagonists: luciferase reporter qHTS assay (AID 1671199). An outline of the steps: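 P450-Glo CYP1A2, 1536-well qHTS: enzyme/proluciferin substrate + cpd (DMSO), 10 min RT; NADPH regen, 1 h RT; detection reagent, 20 min; luminescence, RLU.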

The target in experiment [17] is Nuclear receptor subfamily 1 group I member 2 (Homo sapiens) (UniProt O75469). Put plainly: Human pregnane X receptor (PXR) small molecule agonists, qHTS assay (AID 1346982). Note: nearly all actives have a fitted effect of over 35% in size. An outline of the steps:
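Luciferase signal from ONE-Glo (30 min, room temperature) measured activation of hPXR-driven CYP3A4 reporter expression in PXR-Luc HepG2 cells treated with compounds for 24 hr at 37 C.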

Experiment [18] concerns the target Nuclear receptor subfamily 1 group I member 2 (Rattus norvegicus) (UniProt Q9R1A7). Put plainly: Rat pregnane X receptor (rPXR) activation by small molecules, qHTS assay (AID 1346983). Note: nearly all actives have a fitted effect of over 20% in size. Particulars: rPXR luciferase reporter cells, One-Glo luminescence, 24 h; stronger effect = higher value. An outline of the steps: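 Cell-based rPXR activation assay: rPXR cells, 2,000 per well, rested 5hr at 37 C, then exposed to compounds in DMSO for 24 hr at 37 C. Luciferase activity read by One-Glo luminescence after 30 min at room temperature.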

The target of experiment [19] is Nuclear receptor subfamily 1 group I member 2 (Homo sapiens) (UniProt O75469). Put plainly: Human pregnane X receptor (PXR) activation by small molecules, qHTS assay (AID 1346985). Note: nearly all actives have a fitted effect of over 40% in size. An outline of the steps:
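DPX-2 cells (HepG2 co-transfected with a PXR response element and a CYP3A4-promoter luciferase construct) were seeded at 2,000 per well, rested 5 hr at 37C, then exposed to DMSO-dissolved compounds for 24 hr. Activation was read as luciferase luminescence.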
% is set by controls: 0 for no effect and ±100 for the full control effect.

Sequence of Cytochrome P450 1A2 (Homo sapiens) (P05177 whole entry, looked up): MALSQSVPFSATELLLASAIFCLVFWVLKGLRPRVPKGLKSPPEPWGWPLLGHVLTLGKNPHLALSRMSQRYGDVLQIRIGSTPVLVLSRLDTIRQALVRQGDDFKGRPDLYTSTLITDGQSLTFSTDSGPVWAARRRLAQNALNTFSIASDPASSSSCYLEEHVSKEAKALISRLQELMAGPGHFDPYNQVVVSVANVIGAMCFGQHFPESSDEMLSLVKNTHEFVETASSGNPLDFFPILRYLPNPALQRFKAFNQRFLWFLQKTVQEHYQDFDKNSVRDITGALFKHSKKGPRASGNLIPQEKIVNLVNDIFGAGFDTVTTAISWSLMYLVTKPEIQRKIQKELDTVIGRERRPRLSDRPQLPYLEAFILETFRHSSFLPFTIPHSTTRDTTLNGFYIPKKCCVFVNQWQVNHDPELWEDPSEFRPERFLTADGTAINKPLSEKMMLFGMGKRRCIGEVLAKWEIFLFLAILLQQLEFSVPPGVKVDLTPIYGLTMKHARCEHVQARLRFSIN
Sequence of Cytochrome P450 2D6 (Homo sapiens) (P10635 whole entry, looked up): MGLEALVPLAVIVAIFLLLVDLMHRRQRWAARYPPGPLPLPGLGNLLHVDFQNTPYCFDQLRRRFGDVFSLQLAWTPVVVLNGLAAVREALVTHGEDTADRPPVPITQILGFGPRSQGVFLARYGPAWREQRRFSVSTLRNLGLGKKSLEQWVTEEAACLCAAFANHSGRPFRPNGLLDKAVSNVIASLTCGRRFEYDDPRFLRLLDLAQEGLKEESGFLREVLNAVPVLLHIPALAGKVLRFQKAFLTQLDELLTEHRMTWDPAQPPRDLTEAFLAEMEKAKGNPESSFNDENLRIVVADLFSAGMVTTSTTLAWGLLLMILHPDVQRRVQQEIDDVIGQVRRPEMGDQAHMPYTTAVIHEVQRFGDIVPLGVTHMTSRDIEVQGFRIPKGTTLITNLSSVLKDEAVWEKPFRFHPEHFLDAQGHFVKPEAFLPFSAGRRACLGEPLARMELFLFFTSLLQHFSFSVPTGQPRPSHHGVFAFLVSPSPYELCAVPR
Sequence of Voltage-gated inwardly rectifying potassium channel KCNH2 (Homo sapiens) (Q12809 whole entry, looked up): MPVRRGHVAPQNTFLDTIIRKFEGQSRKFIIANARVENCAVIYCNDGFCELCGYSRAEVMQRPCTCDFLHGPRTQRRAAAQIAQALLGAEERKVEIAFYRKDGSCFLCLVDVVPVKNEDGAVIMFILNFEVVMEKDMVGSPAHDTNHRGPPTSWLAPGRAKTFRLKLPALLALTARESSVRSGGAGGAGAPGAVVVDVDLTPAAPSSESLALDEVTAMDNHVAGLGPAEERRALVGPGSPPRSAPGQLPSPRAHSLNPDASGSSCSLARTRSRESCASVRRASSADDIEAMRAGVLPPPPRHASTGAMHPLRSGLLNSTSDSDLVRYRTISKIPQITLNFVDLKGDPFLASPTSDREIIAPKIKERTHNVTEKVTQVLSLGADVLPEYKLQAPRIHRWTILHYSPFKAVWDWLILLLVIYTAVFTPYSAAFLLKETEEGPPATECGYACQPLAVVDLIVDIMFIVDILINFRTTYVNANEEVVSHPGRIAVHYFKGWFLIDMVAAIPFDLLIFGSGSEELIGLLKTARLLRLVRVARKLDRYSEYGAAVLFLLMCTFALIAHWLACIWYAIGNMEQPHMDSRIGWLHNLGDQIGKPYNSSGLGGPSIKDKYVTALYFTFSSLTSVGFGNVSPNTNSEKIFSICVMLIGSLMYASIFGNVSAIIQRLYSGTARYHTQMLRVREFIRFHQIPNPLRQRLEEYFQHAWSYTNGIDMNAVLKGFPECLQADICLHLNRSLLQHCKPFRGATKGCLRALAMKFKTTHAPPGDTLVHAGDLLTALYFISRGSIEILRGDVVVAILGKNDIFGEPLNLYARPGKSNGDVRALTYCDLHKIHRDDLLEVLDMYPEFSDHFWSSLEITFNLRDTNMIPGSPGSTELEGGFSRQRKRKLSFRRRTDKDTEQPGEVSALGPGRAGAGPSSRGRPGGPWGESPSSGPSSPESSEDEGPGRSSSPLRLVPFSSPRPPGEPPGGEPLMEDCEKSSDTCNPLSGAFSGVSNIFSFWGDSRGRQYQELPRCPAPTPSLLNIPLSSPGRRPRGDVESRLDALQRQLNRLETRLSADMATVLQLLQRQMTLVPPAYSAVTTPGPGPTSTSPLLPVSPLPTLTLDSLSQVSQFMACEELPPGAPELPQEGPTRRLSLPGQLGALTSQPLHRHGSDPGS
Sequence of Cytochrome P450 2C9 (Homo sapiens) (P11712 whole entry, looked up): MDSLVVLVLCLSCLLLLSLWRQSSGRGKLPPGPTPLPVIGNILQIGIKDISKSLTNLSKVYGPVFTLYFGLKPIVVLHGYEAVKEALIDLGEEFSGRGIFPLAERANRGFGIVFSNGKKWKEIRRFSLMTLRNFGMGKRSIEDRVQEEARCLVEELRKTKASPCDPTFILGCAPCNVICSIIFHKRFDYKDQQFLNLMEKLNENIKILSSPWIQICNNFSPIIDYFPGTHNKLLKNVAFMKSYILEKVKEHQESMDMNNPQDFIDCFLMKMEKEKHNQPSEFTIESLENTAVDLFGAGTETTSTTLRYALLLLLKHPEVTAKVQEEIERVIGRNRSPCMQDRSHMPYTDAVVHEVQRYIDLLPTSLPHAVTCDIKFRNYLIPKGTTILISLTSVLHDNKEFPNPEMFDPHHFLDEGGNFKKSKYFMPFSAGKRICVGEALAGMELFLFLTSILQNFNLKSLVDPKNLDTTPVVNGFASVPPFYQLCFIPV
Sequence of Nuclear receptor subfamily 1 group I member 2 (Homo sapiens) (O75469 whole entry, looked up): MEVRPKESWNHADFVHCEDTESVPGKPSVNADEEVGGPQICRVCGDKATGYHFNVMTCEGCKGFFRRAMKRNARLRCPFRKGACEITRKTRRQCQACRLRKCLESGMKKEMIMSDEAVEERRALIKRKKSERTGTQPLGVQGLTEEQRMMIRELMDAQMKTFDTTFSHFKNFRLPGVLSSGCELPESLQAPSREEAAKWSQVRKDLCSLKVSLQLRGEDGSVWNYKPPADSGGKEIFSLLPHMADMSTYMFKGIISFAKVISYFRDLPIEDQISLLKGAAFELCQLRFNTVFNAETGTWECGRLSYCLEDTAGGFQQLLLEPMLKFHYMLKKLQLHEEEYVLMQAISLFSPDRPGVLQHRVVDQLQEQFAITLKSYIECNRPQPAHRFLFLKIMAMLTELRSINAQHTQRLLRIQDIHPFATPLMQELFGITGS
Sequence of Acetylcholinesterase (Homo sapiens) (P22303 whole entry, looked up): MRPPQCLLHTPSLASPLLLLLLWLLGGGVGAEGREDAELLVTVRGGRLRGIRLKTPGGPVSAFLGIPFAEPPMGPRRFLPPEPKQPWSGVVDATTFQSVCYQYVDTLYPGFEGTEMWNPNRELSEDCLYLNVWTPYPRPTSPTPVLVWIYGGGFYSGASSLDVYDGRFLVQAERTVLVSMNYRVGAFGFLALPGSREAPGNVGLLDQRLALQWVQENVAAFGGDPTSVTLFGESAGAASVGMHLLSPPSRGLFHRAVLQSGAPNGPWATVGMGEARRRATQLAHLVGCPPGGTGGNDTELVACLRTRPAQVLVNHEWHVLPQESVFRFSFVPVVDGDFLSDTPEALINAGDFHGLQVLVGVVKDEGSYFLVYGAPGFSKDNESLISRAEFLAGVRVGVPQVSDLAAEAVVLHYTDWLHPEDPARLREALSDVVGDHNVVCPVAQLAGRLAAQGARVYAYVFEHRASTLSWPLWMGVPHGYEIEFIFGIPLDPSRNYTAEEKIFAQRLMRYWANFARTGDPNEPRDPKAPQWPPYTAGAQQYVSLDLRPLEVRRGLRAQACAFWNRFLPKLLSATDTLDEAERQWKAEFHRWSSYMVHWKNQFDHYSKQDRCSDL

As for `CNC(=O)O/N=C(/CSC)C(C)(C)C`, the call in experiment [1], in experiment [3] and in experiment [5] was inactive. The Potency entry in experiment [2], in experiment [4], in experiment [6], in experiment [11], in [13] and in experiment [14] was “inactive” each time. Besides, the Potency result in [15] is “inactive”. The Potency in experiment [7] was 1.59 µM (active); in experiment [8] it was 1 µM (active); in experiment [9], 142 nM (active); in experiment [10], 11.2 µM (active); in experiment [12], 20 µM (active).

For the compound `Clc1nc(Cl)nc(Nc2ccccc2Cl)n1`, the compound was called inactive in experiment [1], in experiment [3] and in experiment [5]. Moreover, the Potency entry in experiment [2], in experiment [4], in [6], in experiment [7], in experiment [8] and in experiment [9] was “inactive” each time. Also, the Potency entry in experiment [10], in experiment [11], in experiment [16], in experiment [14] and in experiment [15] was “inactive” each time. Besides, the Potency in [12] is 79.6 µM (active).

For the compound `Cc1ccc2cc(C)ccc2c1`, the compound was classed as inactive in [1], in experiment [3] and in [5]. Besides, the Potency result in [2], in experiment [4], in [6], in experiment [17], in experiment [9] and in experiment [10] was “inactive” in each case. Besides, the Potency result in experiment [11], in experiment [12], in experiment [13], in experiment [14] and in experiment [15] was “inactive” each time.

In the case of `Cn1c(CCCC(=O)O)nc2cc(N(CCCl)CCCl)ccc21`, the call in experiment [1], in experiment [3] and in experiment [5] was inactive. Also, the Potency entry in experiment [2], in experiment [6], in experiment [17], in experiment [19], in [7] and in experiment [8] was “inactive” throughout. For the same compound, the Potency entry in experiment [9], in experiment [10], in experiment [11], in experiment [12], in [13] and in experiment [16] was “inactive” each time. Moreover, the Potency entry in experiment [14] and in [15] was “inactive” throughout. For the same compound, the max activation in experiment [18] is -0.144% (inactive).

On to `C/C(=N\NC(=O)Nc1cc(F)cc(F)c1)c1ncccc1C(=O)O`, for which the compound was called inactive in experiment [1], in experiment [3] and in experiment [5]. For the same compound, the Potency result in experiment [2], in [4], in experiment [6], in experiment [17], in experiment [8] and in [9] was “inactive” each time. Also, the Potency result in [10], in experiment [11], in experiment [14] and in experiment [15] was “inactive” throughout. Also, the Potency in [13] was 10 µM (active) and 12.6 µM (active).

For `OP(O)c1ccccc1`, the compound was called inactive in [1], in experiment [3] and in [5]. The Potency result in experiment [2], in experiment [4], in experiment [6], in experiment [17], in experiment [9] and in experiment [10] was “inactive” each time. The Potency entry in experiment [11], in experiment [12], in experiment [13], in [16], in experiment [14] and in experiment [15] was “inactive” in each case.

With `[O-][Br+2]([O-])O`, the compound was called inactive in [1], in experiment [3] and in experiment [5]. Besides, the Potency result in experiment [2], in [6], in experiment [17], in experiment [7], in experiment [9] and in [10] was “inactive” throughout. Besides, the Potency entry in [11], in experiment [12], in experiment [13], in [16] and in experiment [15] was “inactive” throughout.
